# M1 PAM: potentiates human M1 receptor response to acetylcholine; P11229; CHO-K1 hM1, Fluo-8 calcium fluorescence, ACh EC20; 0% = ACh EC20, 100% = maximal ACh; activation, % at 3 µM; 360,000 compounds, 0.088% hits; in the data active means activation above about 19%, passing the limit was not always enough
# Target sequence (P11229 whole entry, looked up): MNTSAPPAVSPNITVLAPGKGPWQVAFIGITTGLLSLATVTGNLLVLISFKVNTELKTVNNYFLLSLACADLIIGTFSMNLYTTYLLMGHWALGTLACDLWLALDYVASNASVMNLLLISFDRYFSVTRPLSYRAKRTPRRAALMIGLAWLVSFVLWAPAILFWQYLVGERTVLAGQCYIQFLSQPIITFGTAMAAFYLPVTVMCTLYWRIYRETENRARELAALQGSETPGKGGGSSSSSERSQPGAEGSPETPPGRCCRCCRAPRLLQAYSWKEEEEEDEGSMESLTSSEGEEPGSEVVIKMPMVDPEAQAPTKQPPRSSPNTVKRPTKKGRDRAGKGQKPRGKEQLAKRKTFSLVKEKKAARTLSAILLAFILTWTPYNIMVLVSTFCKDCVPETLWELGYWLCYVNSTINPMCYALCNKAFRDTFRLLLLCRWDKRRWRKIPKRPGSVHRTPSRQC
# M1 ag parental: M1 agonist counterscreen hit in parental CHO-K1 cells. Fluo-8 calcium fluorescence; scaled to maximal ATP response, vehicle zero. activation, % at 3 µM. 360,000 compounds, 0.48% hits; in the data active means activation above about 15%;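 further: untransfected CHO-K1 host cells lacking M1 receptor as counterscreen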
# CHO-K1 Ca antag: M1 antagonist counterscreen hit in parental CHO-K1 cells | ATP-induced calcium, Fluo-8 fluorescence | inhibition, % at 3 µM | 360,000 compounds, 0.6% hits;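 active means inhibition above a per-plate cutoff, the plate's mean sample inhibition plus 3 SD, cut at about 24% in these data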
# M1 antag: human CHRM1 antagonism | P11229 | CHO-K1 hM1, Fluo-8 calcium fluorescence, ACh EC80 antagonist | inhibition, % at 3 µM | 360,000 compounds, 1.3% hits;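 active means percent inhibition above its own plate's cutoff, namely the mean of that plate's compound wells plus 3 SD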;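 further: peak over basal fluorescence ratio during 140 s after agonist addition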
# M1 ag: agonists of human M1 muscarinic receptor. AID 588814. CHO-K1 hM1, Fluo-8 calcium fluorescence, agonist mode; 0% DMSO, 100% acetylcholine EC100. 360,000 compounds, 0.33% hits. P11229. activation, % at 3 µM;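 active means activation above the run's mean compound activation plus 3 SD, cut at about 16% in these data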;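 further: peak over basal fluorescence ratio within a 140 s kinetic read after compound addition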
# M1 PAM parental: counter-screen for M1 PAMs: effect in parental CHO-K1 cells. ATP EC20, Fluo-8 calcium fluorescence; 0% at ATP EC20, 100% at ATP max. activation, % at 3 µM. 360,000 compounds, 0.02% hits;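 active means activation above the run cutoff, the mean activation of all test compounds plus 3 SD, cut at about 40% in these data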;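 further: peak over basal fluorescence ratio in a 140 s read after ATP addition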
# Numbers stand for hits; . = inactive; + = active, no number. Sampled rows, rich in hits. Any-hit rate of the full collection: about 2.3%.
SMILES,M1 PAM,M1 ag parental,CHO-K1 Ca antag,M1 antag,M1 ag,M1 PAM parental
O=C(CSc1nnc(-c2cccnc2)n1-c1ccc(SC(F)F)cc1)N1CCCc2ccccc21,.,.,24,.,.,.
NC(=O)c1ccc(NC(=O)COc2cccc3ccccc23)cc1,.,.,.,.,.,.
O=C(Nc1ccc(Br)cc1F)c1cccnc1,.,.,.,.,.,.
Cc1nc2c(C)cccc2cc1C(=O)N/N=C/c1cccnc1,.,.,.,.,.,.
O=C(c1cc(COc2cccc(C(F)(F)F)c2)on1)N1CCC(c2ccccc2)CC1,.,.,.,.,.,.
COc1cccc(CC(=O)OCC(=O)NC(C)c2ccc(F)cc2)c1 (centres undefined),.,.,.,.,.,.
O=S(=O)(Nc1nc2ccccc2[nH]1)c1ccc2ccccc2c1,.,.,.,65,.,.
COc1ccc(N2CC(C(=O)N[C@@H](C)C(=O)NCc3ccccc3OC)CC2=O)cc1 (some centres undefined),.,.,.,.,.,.
Cc1ccc(C(=O)N(Cc2ccccc2)C(C)(C)C)cc1C,.,.,.,51,.,.
CCCC1C(=O)Nc2ccccc2N1C(=O)c1ccc(C(C)(C)C)cc1 (centres undefined),.,.,.,.,.,.
CN(C)c1cc[n+](CC(=O)Nc2ccc(Oc3ccccc3)cc2)cc1,.,.,.,63.6,.,.
CCN(CC)CCN1C(=O)c2ccccc2NC1c1ccccc1F (centres undefined),.,.,.,89,.,.
NC(=O)c1ccsc1NC(=O)COC(=O)/C=C/c1ccccc1,.,.,27,50,.,.
Cc1cc(=S)cc(C)n1CCCO,.,.,29,.,.,.
CCC(C)[C@H]1CN=C(N)N1CCc1cccc2ccccc12 (some centres undefined),.,.,.,38,.,.
C#Cc1ccc([C@H]2C=C(C(=O)NCc3ccccc3)O[C@@H](OCC)[C@@H]2CCCO)cc1,.,.,.,63,.,.
Cc1ccc(OCCCn2c(=O)sc3ccccc32)cc1,.,.,24,.,.,.
O=C(CCC(=O)N1CCOc2ccc(Cl)cc21)N1CCN(c2ccccn2)CC1,.,.,.,.,.,.
Cc1ccc(NC(=O)N2CCN(C/C=C/c3ccccc3)CC2)cc1,.,.,.,.,.,.
CCOc1ccc(S(=O)(=O)NCCC(=O)NCc2ccc(OC)c(OC)c2)cc1,.,.,.,.,.,.
COC(C[C@@H](O)C[C@H](O)[C@@H](C)OCc1ccccc1)OC,.,.,.,.,.,.
CC(C)c1ccc(/C=C/C(=O)NC(=S)Nc2ccc(CN3CCOCC3)cc2)cc1,.,.,.,48,.,.
CC1CC(C)CN(C(=O)COC(=O)c2cc(S(=O)(=O)N3CCOCC3)ccc2F)C1 (centres undefined),.,.,.,57,.,.
C[C@@H](CN1C2=NC[C@H](Cc3ccccc3)N2C[C@H]1Cc1ccc(O)cc1)NC(=O)CCC1CCCCC1,.,.,.,40,.,.
COc1cc(/C=C/C(=O)NC(C)C)ccc1OCc1ccccc1,.,.,.,.,.,.
SMILES,M1 PAM,M1 ag parental,CHO-K1 Ca antag,M1 antag,M1 ag,M1 PAM parental
CCOC(=O)Nc1ccc2c(c1)N(C(=O)CCN1CCOCC1)c1ccccc1S2=O (centres undefined),.,.,.,78.0,.,.
N#CC(C#N)=C1C=C2C=C(N3CCCCCC3)CCC2CC1 (centres undefined),.,939,102,102,+,.
CSc1ccc(CN2CCC(C)(Oc3cccc(C#N)c3)C2)cc1 (centres undefined),.,.,.,36,.,.
O=C(NCCC(=O)N(CCc1ccccc1)Cc1ccccc1)c1ccc([N+](=O)[O-])cc1,.,.,.,.,.,.
CN(C)c1ccc(C2CC(=O)NC3=C2C(=O)CC(C)(C)C3)cc1 (centres undefined),.,.,.,.,.,.
CCC1=NN2C(=N)/C(=C/c3cc(C)n(Cc4ccccc4)c3C)C(=O)N=C2S1,.,20,.,.,20,.
O=C(NNC(=O)c1cccc2ccccc12)c1ccc(Br)cc1,.,.,.,.,.,.
CC1CC(C)CN(CCCNC(=O)C2CCCN(c3ncnc4c3nc3n4CCCCC3)C2)C1 (centres undefined),.,.,.,29.2,.,.
COC(=O)c1cc(NC(=S)NCc2ccc(Cl)cc2)cc(C(=O)OC)c1,.,.,24.4,.,.,.
Cc1ccc(NC(=O)C(c2ccccc2)N2CCN(CC(=O)NC3CC3)CC2)cc1 (centres undefined),.,.,.,.,.,.
CCn1c(=O)c(C(=O)NNC(=O)c2ccccc2)c(O)c2ccccc21,.,19,.,.,.,.
CC1=C(C(=O)Nc2cccnc2)C(c2ccc3c(c2)OCO3)C2=C(CCCC2=O)N1 (centres undefined),.,.,.,.,.,.
CO/N=C/c1ccc(Sc2ccccc2)c([N+](=O)[O-])c1,.,.,25,.,.,.
COCCCNc1c2c3c(cccc3[nH]c1=O)C(=O)c1ccccc1-2,.,285,56,71,264,.
Cc1cc(OCC(=O)NC(C)c2ccccc2)ccc1[N+](=O)[O-] (centres undefined),.,.,.,.,.,.
O=[N+]([O-])c1ccc(C[n+]2ccc(Cc3ccccc3)cc2)cc1,.,.,.,28.3,.,.
O=C1Nc2ccccc2C(=O)N2[C@H](c3ccc(F)cc3)[C@@H]3C(=O)N(Cc4ccccc4)C(=O)[C@@H]3[C@H]12,.,.,.,.,36,.
CC(=O)Nc1ccc(S(=O)(=O)NC(C)C(=O)NCC(c2ccco2)N(C)C)cc1 (centres undefined),.,.,.,.,.,.
COc1ccc(Nc2ncnc3ccccc23)c(OC)c1,.,.,.,.,.,.
CCCCCCCc1c(O)nc(SCCN(C)C)[nH]c1=O,.,.,.,.,.,.
O=C(Nc1ccccc1)Nc1ccc(Cl)c(S(=O)(=O)N2CCOCC2)c1,.,17.6,.,.,.,.
Cc1ccc(OCCNC(=O)CCNS(=O)(=O)c2ccc3ccccc3c2)cc1,.,.,.,.,.,.
Cn1c(=O)c2[nH]c(CCCCc3nc4ccccc4[nH]3)nc2n(C)c1=O,.,.,.,.,.,.
O=C(c1cc(-c2ccncc2)nc2ccc(Br)cc12)N1CCN(Cc2ccc3c(c2)OCO3)CC1,.,.,.,43,.,.
CC1=CC(=O)C=C(C)C1=NOS(=O)(=O)c1ccccc1,.,.,.,18.5,.,.
